Where “and” joins values, the source holds several entries; their conditions need not be identical. Equal values may be shown once. Inconclusive results are not listed. Some compounds were tested as several samples or in several runs, with calls that do not always agree. Calls of active or inactive are those of the source. The call rests on the fitted dose curve; in most records, active means well fitted inhibition curve with a large enough effect; inconclusive means small, poorly fitted or top-dose-only effect; inactive means flat fitted curve, though single readings scatter.
Target: Phospholipid hydroperoxide glutathione peroxidase GPX4 (Homo sapiens) (UniProt P36969)
Assay: Primary qHTS Assay for Inhibitors of Recombinant Selenoprotein Glutathione Peroxidase 4 (GPX4) (AID 1845192); further: nearly all actives have a fitted effect of over 65% in size
Settings: recombinant GPX4, GR-coupled NADPH fluorescence, 15 min; series mostly up to 50 µM; activity change, negative = inhibition: at the top concentration
How it was run: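 GR-coupled readout: 100 nM GR, 1 mM GSH, 0.5 mM NADPH; NADPH fluorescence (ex 340/em 450 nm) read at t=0 and after 15 min RT. GPX4 200 nM, preincubated 30 min with compound; substrate 0.5 mM CHP.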
On the % scale 0 is the no-effect control and ±100 the full control effect; potency means the concentration at half of the fitted maximal effect.

Sequence of Phospholipid hydroperoxide glutathione peroxidase GPX4 (Homo sapiens) (P36969 whole entry, looked up): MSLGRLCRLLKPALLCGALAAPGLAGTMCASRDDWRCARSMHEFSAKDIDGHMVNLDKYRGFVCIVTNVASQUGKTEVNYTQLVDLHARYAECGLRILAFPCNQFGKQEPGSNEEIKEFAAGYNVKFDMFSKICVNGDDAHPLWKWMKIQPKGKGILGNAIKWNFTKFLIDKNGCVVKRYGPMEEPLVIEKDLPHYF

Row | SMILES | activity change, negative = inhibition | outcome | Potency
1 | CC1CCC2(O1)C(C)(C)CC(O[C@@H]1O[C@H](CO[C@@H]3OC[C@](O)(CO)[C@H]3O)[C@@H](O)[C@H](O)[C@H]1O)CC2(C)O (stereo partly specified) | -3.93% [at 27.8 µM] (inactive) | – | –
2 | C[C@]12CCC(=O)C=C1[C@@H](O)C[C@@H]1[C@@H]2[C@@H](O)C[C@@]2(C)[C@H]1CC[C@]2(O)C(=O)CO | – | inactive | –
3 | C/C=C1\[C@H](O[C@@H]2O[C@H](CO)[C@@H](O)[C@H](O)[C@H]2O)OC=C(C(=O)OC)[C@H]1CC(=O)OC | -7% [at 27.8 µM] (inactive) | – | –
4 | CC(=O)O[C@H]1[C@H](C)[C@@H](O)[C@H]2[C@@H]1C=C(C(=O)O)[C@H]1C[C@@H]3[C@H]([C@H]21)[C@H]1C(=O)O[C@@H]2CC[C@@]3(C)O[C@]1(O)[C@@H]2C | 2.82% [at 27.8 µM] (inactive) | – | –
5 | NC(Cc1c[nH]c2ccccc12)C(=O)NC(CCC(=O)O)C(=O)O (stereo unspecified) | 0.667% (inactive) | – | –
6 | C=C1C(OC(C)=O)C(=O)C2C(C)(C)C(OC(C)=O)CCC2(C)C1CC(OC(C)=O)/C(C)=C/COC(C)=O (stereo unspecified) | 1.56% [at 27.8 µM] (inactive) | – | –
7 | CC1(C)CCC[C@@]2(C)[C@H]1[C@H](O)C=C1COC(=O)[C@@]12O | 4.45% (inactive) | – | –
8 | COC(=O)c1cc(CN2CCN(C(=N)N)CC2)cc(C(=O)N2CCN(C(=O)c3ccc(C(=N)N)cc3)CC2)c1 | -7.56% (inactive) | – | –
9 | O=C1NC(=Nc2ccccc2F)S/C1=C\c1ccc(C(=O)O)cc1 | -5.77% (inactive) | – | –
10 | CC(=O)OC[C@@]12[C@@H](OC(C)=O)C[C@@H](C)[C@](C)([C@@H]3C[C@H]4C=CO[C@H]4O3)[C@H]1CCC[C@]21CO1 | – | inactive [at 27.8 µM] | –
11 | CCCCC(=O)OCC(=O)[C@]1(O)Cc2c(O)c3c(c(O)c2[C@@H](O[C@H]2C[C@H](NC(=O)C(F)(F)F)[C@H](O)[C@H](C)O2)C1)C(=O)c1c(OC)cccc1C3=O | – | – | inactive
12 | CNC(=O)c1ccc2cc([C@@]3(O)CCn4cncc43)ccc2c1 | 9.26% (inactive) | – | –
13 | C=C1CC[C@@H]2[C@](C)(CO)[C@H](O)CC[C@@]2(C)[C@@H]1C/C=C1/C(=O)OC[C@H]1O | -18.8% (inactive) | – | –
14 | C=CC1(C)CC2=CCC3C(C)(C(=O)O)CCCC3(C)C2CC1OC(C)=O (stereo unspecified) | -23.2% [at 27.8 µM] (inactive) | – | –
15 | NCc1ccc(OCCCc2sc(-c3ccc4c(c3)/C(=N/Nc3nc5ccccc5s3)CCC4)nc2C(=O)O)cc1 | -14.1% (inactive) | – | –
16 | O=C(O)c1ccc(CCCc2ccc(OCCc3ccc(F)cc3)cc2)o1 | – | – | 16.1 µM (active)
17 | Cc1c(-c2ccnn2C)cc(C(=O)NCc2ccc(S(C)(=O)=O)cn2)c(=O)n1-c1cccc(C(F)(F)F)c1 | – | – | inactive and 12.8 µM (active)
18 | O=C(c1ccc(C#Cc2cccc(F)c2)cn1)N1CC2CC2C1 (stereo unspecified) | 2.35% (inactive) | – | –

Row | SMILES | activity change, negative = inhibition | outcome | Potency
19 | CCOc1nc2cccc(C(=O)OCc3oc(=O)oc3C)c2n1Cc1ccc(-c2ccccc2-c2noc(O)n2)cc1 | – | – | inactive and 12.6 µM (active)
20 | CC(O)C(O)/C=C/C=C/C(=O)O[C@@H]1C=C2COC(=O)[C@]2(O)[C@@]2(C)CCCC(C)(C)C12 (stereo partly specified) | -1.15% [at 27.8 µM] (inactive) | – | –
21 | C=C1C2=CC(O)C(C)C1(C)CC/C(C)=C/CCC1(C)OC1C2=O (stereo unspecified) | -5.64% [at 27.8 µM] (inactive) | – | –
22 | CC1(C)O[C@@H]2C[C@H]3[C@@H]4CCC5=CC(=O)C=C[C@]5(C)[C@H]4[C@@H](O)C[C@]3(C)[C@]2(C(=O)CO)O1 | -8.17% (inactive) | – | –
23 | C=C(C)[C@@H]1CC[C@](C)(O)[C@@H](OC(=O)c2ccccc2)C1 | 4.11% (inactive) | – | –
24 | CCCOc1ccn2c(C(C)=O)cc(-c3ccccc3S(C)(=O)=O)c2c1 | – | – | inactive
25 | Nc1ccn([C@@H]2C(F)=C(CO)[C@@H](O)[C@H]2O)c(=O)n1 | – | inactive | –
26 | C[C@@H]1CC[C@H]2C(C)(C)[C@H](O)[C@H](O)C[C@]2(C)[C@@]12Cc1c(O)cc3c(c1O2)CNC3=O | 0.0387% [at 27.8 µM] (inactive) | – | –
27 | OC[C@H]1O[C@@H](Oc2cc(O)cc(-c3cc4ccc(O)cc4o3)c2)[C@H](O)[C@@H](O)[C@@H]1O | – | – | 8.81 µM (active)
28 | CC1(C)CCC(C)(C)c2cc([C@@H](O)C(=O)Nc3ccc(C(=O)O)cc3F)ccc21 | 2.42% (inactive) | – | –
29 | CC1(C)CC2C(C1)C1(C)CCC13OC3(CO)C2O (stereo unspecified) | -1.06% (inactive) | – | –
30 | c1ccc(C(OC2CCN(CCCc3nn[nH]n3)CC2)c2ccccc2)cc1 | -4.54% (inactive) | – | –
31 | COc1cc(NC(=O)c2ccccn2)ccc1Cl | -1.6% (inactive) | – | –
32 | CC1(C)C(O)CCC2(C)C1C(O)C=C1COC(=O)C12O (stereo unspecified) | -7.41% (inactive) | – | –
33 | Oc1ccc([C@H]2COc3cc(O)ccc3C2)cc1 | -1.2% (inactive) | – | –
34 | CC(C)(O)C1CCC2(C)C3C(O)C4C(C13)C42CO (stereo unspecified) | -2.96% (inactive) | – | –
35 | CC(C)C(=O)OCC(=O)[C@@]12O[C@H](C3CCCCC3)O[C@@H]1C[C@H]1[C@@H]3CCC4=CC(=O)C=C[C@]4(C)[C@H]3[C@@H](O)C[C@@]12C | – | inactive | –
36 | C=CCc1ccc(O[C@@H]2O[C@H](CO[C@@H]3O[C@H](CO)[C@@H](O)[C@H](O)[C@H]3O)[C@@H](O)[C@H](O)[C@H]2O)c(O)c1 | -2.55% [at 27.8 µM] (inactive) | – | –

From PubChem BioAssay (NCATS)
